Screen size: about 310,000 compounds; about 18,000 (5.8%) were called active. A call without a number means that no potency is given here. Another 22% or so got no clear call; they are omitted. Calls follow the shape of the dose curve; as a rule, active = well fitted inhibition curve with a large enough effect; inconclusive = small, poorly fitted or top-dose-only effect, or another doubt; inactive = no such curve, though single readings can be large or run the other way. This excerpt belongs to a sample that is enriched for actives.
test: Primary qHTS for delayed death inhibitors of the malarial parasite plastid, 48 hour incubation; conditions: P. falciparum luciferase growth in erythrocytes; series mostly up to 28.7 µM
Method in brief: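 Cell-based growth assay: transgenic P. falciparum expressing firefly luciferase, cultured in red cells within RPMI 1640 containing 0.5% w/v Albumax, 24 mM bicarbonate and gentamycin. A drop in luciferase activity indicates inhibition.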
Potency is read from the fitted curve at half-maximal effect.

| Structure (SMILES) | Potency |
| --- | --- |
| CS(=O)(=O)c1ccccc1C(=O)Nc1ccc2sccc2c1 | inactive |
| CS(=O)(=O)N1CCCC(C(=O)Nc2ccccc2C(F)(F)F)C1 (stereo unspecified) | inactive |
| CN(c1ccccc1)S(=O)(=O)c1cccc(NC(=O)Cc2ccc(Cl)cc2)c1 | 11.7 µM (active) |
| Cc1cc(C(F)(F)F)nc(SCC(=O)Nc2nccs2)n1 | inactive |
| N#C/C=C/N1CCN(Cc2ccc3c(c2)OCO3)CC1 | inactive |
| COc1ccccc1NC(=O)c1cc(Cl)nc2ccccc12 | inactive |
| O=C(C1CCCN(S(=O)(=O)c2ccccc2)C1)N1CCN(c2ccc(F)cc2)CC1 (stereo unspecified) | 13.1 µM (active) |
| O=S(=O)(c1cccs1)N1CCN(Cc2ccccc2)CC1 | inactive |
| COc1ccc(CCNS(=O)(=O)c2cn(C)nc2C)cc1 | inactive |
| COc1cc(N2CCCC2)c(OC)cc1/C=C(/C#N)c1cccc(Br)c1 | 14.7 µM (active) |
| CCOC(=O)N1CCN(C(=O)C(C)NC(=O)c2ccco2)CC1 (stereo unspecified) | inactive |
| COc1cc2c(cc1OC)CN(C(=O)c1ccc(S(=O)(=O)N3CCCCCC3)cc1)CC2 | 6.57 µM (active) |
| CCN1C(=O)/C(=c2\s/c(=C3\Sc4ccccc4N3C)c(=O)n2C)N(C)C1=S | inactive |
| CCOC(=O)Cc1ncccc1C(=O)Nc1ccc(OC)cc1 | 13.1 µM (active) |
| Cc1ccc(S(=O)(=O)N2CCN(C)CC2)cc1C(=O)NC1CCCCC1 | inactive |
| COc1ccc(CCNC(=O)CN(c2ccccc2)S(C)(=O)=O)cc1OC | inactive |
| Cc1ccc(NC(=O)CSc2sc3c(O)cc(=O)[nH]c3c2C#N)cc1C | inactive |
| Cc1nc2c(c(=O)n1Cc1ccco1)c1nc3ccccc3nc1n2Cc1ccccc1 | 9.28 µM (active) |
| COc1cc(NC(=O)c2cccnc2SC)cc(OC)c1 | inactive |
| O=C(COC(=O)CNC(=O)C1CCCCC1)NCc1ccccc1 | inactive |
| Cc1cc(C)n(-c2cc(Oc3ccccc3)ncn2)n1 | inactive |
| CC(C)Cc1cc(C(=O)NCCc2ccccc2)no1 | inactive |
| CCCCn1c(N)c(N(CCC(C)C)C(=O)COC(=O)c2cccnc2OCC)c(=O)[nH]c1=O | inactive |
| O=C(Nc1cccc(Cl)c1)C1CCCN(c2cnccn2)C1 (stereo unspecified) | inactive |
| CCCCCCC(=O)Nc1nc(C)c(-c2csc(Nc3cc(Cl)ccc3OC)n2)s1 | 4.65 µM (active) |
| COc1cccc(-n2c(N)cc(=O)nc2SCC(=O)Nc2cc(C)on2)c1 | inactive |

| Structure (SMILES) | Potency |
| --- | --- |
| Clc1ccc(C2[C@H]3CN(CC4CCCCC4)[C@H](c4ccccc4)C34CC2(c2cccnc2)C4)cn1 (stereo partly specified) | 3.7 µM (active) |
| CN(C(=O)CCNC(=O)Cn1ccc2ccccc2c1=O)c1ccc(Br)cc1 | inactive |
| COc1cc(OC)c(NS(=O)(=O)c2cn(C)cn2)cc1Cl | inactive |
| CN(CCO)Cc1csc2ccc(Br)cc12 | inactive |
| O=C(CCn1nnc2ccccc21)OCC(=O)c1ccc([N+](=O)[O-])cc1 | inactive |
| CC(C)c1ccc(OCC(O)Cn2cnc3ccccc32)cc1 (stereo unspecified) | 11.7 µM (active) |
| CN(C(=O)CC1C(=O)NCCN1Cc1ccc(F)cc1Cl)C1CCCCC1 (stereo unspecified) | 11.7 µM (active) |
| O=S(=O)(Nc1ccc(-n2cnnn2)cc1)c1ccc(Cl)cc1 | inactive |
| Cc1cc(S(=O)(=O)NC2CCCC2)ccc1-n1cnnn1 | inactive |
| CCC(C)N(C(=O)Cn1nc(C)c([N+](=O)[O-])c1C)C1CCS(=O)(=O)C1 (stereo unspecified) | inactive |
| Cc1sc2nc(SCCO)n(-c3ccccc3)c(=O)c2c1C | inactive |
| CC(C)[C@H](NC(=O)N1CCn2c1nc1ccccc12)C(=O)NCc1ccc2c(c1)OCO2 | inactive |
| Cn1c(-c2ccccc2)c[n+]2c1CCCCC2 | inactive |
| CCOC(=O)Cc1csc(NC(=O)C(C)(C)C)n1 | inactive |
| Cc1cc(=O)[nH]c(Nc2cccc(Br)c2)n1 | inactive |
| Cc1nnc(N/N=C/C2CC=CCC2)[nH]c1=O (stereo unspecified) | inactive |
| COc1cc([N+](=O)[O-])cc([N+](=O)[O-])c1NC(=O)N1CCOCC1 | inactive |
| COc1ccc(OCc2cc(C(=O)NCC3(C)COC3)no2)c(Cl)c1 | inactive |
| O=C1[C@H]2[C@@H](c3ccc(F)cc3)N3C(=O)N(c4ccc(C(F)(F)F)cc4)C(=O)[C@@]3(Cc3ccccc3)[C@H]2C(=O)N1C1CCCCC1 | 4.65 µM (active) |
| COc1ccc(C(C(=O)NC(C)(C)C)N(C(=O)Cn2nnc3ccccc32)c2ccc(C(C)=O)cc2)cc1O (stereo unspecified) | inactive |
| Cc1ccc(S(=O)(=O)N(Cc2ccc(Cl)cc2)c2ccccc2C(=O)NCc2cccnc2)cc1 | 13.1 µM (active) |
| O=C(Nc1cc(S(=O)(=O)N2CCOCC2)ccc1OCC(F)(F)F)c1ccc(N2CCCC2=O)cc1 | inactive |
| CCC(=O)Nc1cc(C(F)(F)F)ccc1N1CCCC1 | inactive |
| C=CCNC(=S)N/N=C/c1ccc(C)s1 | 4.65 µM (active) |
| Cc1ccc2c(c1)N(CC(=O)NCCc1ccc(Cl)cc1)C(=O)c1cccnc1O2 | inactive |
| COc1ccc(C/C(N)=N/OC(=O)c2ccco2)cc1OC | inactive |

| Structure (SMILES) | Potency |
| --- | --- |
| CCn1c(SCC(=O)NCc2ccco2)nnc1-c1ccc(N)cc1 | inactive |
| CC1CCN(c2nc3c(c(=O)[nH]c(=O)n3C)n2CCCc2ccccc2)CC1 | 11.7 µM (active) |
| CC(CN1CCOCC1)OC(=O)c1ccc(C(C)(C)C)cc1 (stereo unspecified) | inactive |
| O=C(c1ccc(OC2CCN(Cc3ccccn3)CC2)cc1)N1CCCCCC1 | inactive |
| Cc1ccc(N(CC(=O)NC2CCCCC2)C(=O)CCCC(=O)Nc2ccccn2)c(C)c1 | inactive |
| CCCCCCCNC(=O)C1(CC2CC(c3cccc(Br)c3)=NO2)CCN(C(=O)c2cc(OCC)c(OCC)c(OCC)c2)CC1 (stereo unspecified) | 0.657 µM (active) |
| Cc1ccc(NC(=O)C2CCCN(S(=O)(=O)c3c(C)noc3C)C2)c(C)c1 (stereo unspecified) | inactive |
| CCC(C)Sc1nc2c(cnn2-c2ccc(F)cc2)c(=O)[nH]1 (stereo unspecified) | inactive |
| CCOc1ccc(NC(=O)COc2ccc(C(=O)N3CCC(C(N)=O)CC3)cc2OC)cc1 | inactive |
| COc1ccc(S(=O)(=O)N2CCOCC2)cc1C(=O)NC1CCCCC1 | inactive |
| CC(C)c1ccc(NC(=O)[C@@H](NC(=O)N2CC(=O)Nc3ccccc32)C(C)C)cc1 | inactive |
| Cc1ccc(NC(=O)C(C)OC(=O)Cc2c[nH]c3ccccc23)cc1S(=O)(=O)N1CCOCC1 (stereo unspecified) | 5.22 µM (active) |
| COc1ccc(NC(=O)CN(C)CC(=O)Nc2cccc(C(F)(F)F)c2)cc1 | inactive |
| COc1ccc(NC(=O)CN(C)C(=O)c2ccc(NC3CC3)c([N+](=O)[O-])c2)cc1 | inactive |
| CC(C)(C)NC(=O)NC(=O)COC(=O)Cc1ccc(Cl)cc1Cl | inactive |
| Cc1ccc(S(=O)(=O)Oc2ccc(/C=N/NC(=O)c3ccncc3)cc2)cc1 | inactive |
| CN(C)c1ccc(/C=N/N(Cc2ccccc2)c2ccccc2)cc1 | inactive |
| COc1ccccc1-n1nnnc1SCC(=O)NC(=O)Cc1ccccc1 | inactive |
| O=C(CCN1C(=O)[C@@H]2Cc3ccccc3CN2C1=O)NCCc1ccccc1 | inactive |
| COc1ccc(C(=O)NC(=S)N2CCCCC2c2cccnc2)cc1OC (stereo unspecified) | inactive |
| COC(=O)c1cc(C(=O)CSc2nc(C)cc(C)n2)ccc1O | inactive |
| Cc1cc(C)cc(NC(=O)C2CCCN2S(=O)(=O)c2cccc3cccnc23)c1 (stereo unspecified) | inactive |
| COc1ccc(-c2noc(CCCC(=O)NC3CCCC3)n2)cc1OC | inactive |
| Cc1cnc(C)c(N2CCN(C(=O)C3CCC(=O)N(CCc4cccc(F)c4)C3)CC2)n1 (stereo unspecified) | inactive |
| CN(C(=O)c1cccc([N+](=O)[O-])c1)c1ccccc1C(=O)NCc1ccccc1 | inactive |
| CCOc1ccc(/C=C/C(=O)N(CC)CC(=O)NCc2cccs2)cc1OC | inactive |

| Structure (SMILES) | Potency |
| --- | --- |
| N/C(=N\OC(=O)/C=C/c1ccccc1)c1ccc(Br)cc1 | inactive |
| Cn1c2ccccc2c2c(C(=O)N3CCN(c4ccc(F)cc4)CC3)cn(C3CCCC3)c(=O)c21 | 10.4 µM (active) |
| O=C(Cn1ccc2cc(S(=O)(=O)N3CCCC3)ccc21)NCc1ccccc1 | inactive |
| O=C(CSc1nnnn1C1CCCC1)N1CCCCC1 | inactive |
| COc1cc(C(=O)N/C(=C\c2cn(C)c3ccccc23)C(=O)N2CCOCC2)cc(OC)c1OC | inactive |
| Cc1cc2c(c(=O)n1Cc1ccccc1)C1O[C@](CCCCN3C(=O)c4ccccc4C3=O)(Cc3ccccc31)O2 | 0.675 µM (active) |
| COc1ccc(C)cc1NC(=O)CSc1nnc(CC(=O)Nc2ccccc2F)n1C | inactive |
| CC(=O)c1ccc(S(=O)(=O)Nc2ccc(-c3ccc4nncn4n3)cc2)cc1 | inactive |
| Cc1ccc(C)c(C(C)NC(=O)C2CCCO2)c1 (stereo unspecified) | inactive |
| Cc1ccc(-n2[nH]c(C)c(/C=N/N3C(=O)c4cccc5cccc(c45)C3=O)c2=O)cc1 | inactive |
| CC(=O)Nc1cccc(NC(=O)c2ccc3c(c2)CCN3S(C)(=O)=O)c1 | inactive |
| Cc1ccc(S(=O)(=O)Cn2nnnc2CN2CCN(Cc3ccc4c(c3)OCO4)CC2)cc1 | inactive |
| N#Cc1c(Cl)nc(-c2cccnc2)nc1-c1ccccc1 | inactive |
| CS/C(=C\C(=O)c1ccco1)Nc1ccccc1Cl | 8.28 µM (active) |
| COc1ccc(C2(CNC(=O)Cc3ccc(OC)c(OC)c3)CCCC2)cc1 | inactive |
| CCOc1ccccc1N1CCN(C(=O)c2ccc3[nH]c(C)c(C)c3c2)CC1 | inactive |
| CCOC(=O)C1CCN(C(=O)COc2cccc3ccccc23)CC1 | inactive |
| CC(OC(=O)CCCc1c[nH]c2ccccc12)C(=O)Nc1ccc(S(N)(=O)=O)cc1 (stereo unspecified) | inactive |
| O=C(O)c1cc2c(cc1NC(=O)c1c(F)cccc1Cl)OCCCO2 | inactive |
| O=C(c1cc2cc(Br)cc(Br)c2oc1=O)N1CCOCC1 | inactive |
| NC1=NC(=O)S/C1=C\c1ccc(O)cc1 | inactive |
| Oc1c(C=Nc2cccc3nsnc23)ccc2ccccc12 | inactive |
| COC(=O)Cn1c(O)c(N=NC(=O)OC)c2ccccc21 | inactive |
